Out of some 420,000 compounds screened, about 64,000 (15%) were called active. About 27% were inconclusive and are not listed. Only a sample is shown. A number with no mark means an inactive call. The call rests on the fitted dose curve; in most records, active means well fitted inhibition curve with a large enough effect; inconclusive means small, poorly fitted or top-dose-only effect; inactive means flat fitted curve, though single readings scatter.
experiment: qHTS for Inhibitors of human tyrosyl-DNA phosphodiesterase 1 (TDP1): qHTS in cells in absence of CPT; settings: DT40 Tdp1-/- hTDP1 cells, no CPT, ATP luminescence, 48 h; activity change, negative = growth inhibition: at 46.2 µM (top of the series); further: nearly all actives have a fitted effect of over 55% in size
Method in brief: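 Chicken DT40 Tdp1-/- cells stably complemented with human TDP1 were seeded at 400 cells/well with DMSO in place of 20 nM camptothecin. After compound pinning, cells grew at least 48 hr at 37 °C; viability read by CellTiter-Glo luminescence.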
On the % scale 0 is the no-effect control and ±100 the full control effect; potency means the concentration at half of the fitted maximal effect.

Row | SMILES | activity change, negative = growth inhibition [%] | Potency
1 | COCc1cc(C)n(CC(=O)NCC2CCCO2)c(=O)c1C#N (stereo not drawn) | 8.62 | –
2 | COCCCNC(=O)[C@H]1N2C(=O)c3ccccc3C2SC1(C)C (stereo partly drawn) | 0.674 | –
3 | CCOc1cccc(SCc2noc(C(=O)NC(C)C)c2C(=O)O)c1 | -11.2 | –
4 | O=C(NN=C1CCC(=NNC(=O)c2cccnc2)CC1)c1cccnc1 | 15 | –
5 | CCOc1cc(CN2CCN(C(=O)CC(C)C)CC2)ccc1OC | -28.3 | –
6 | COc1ccc(CNC(=O)CSc2n[nH]c(N)n2)cc1OC | -13.1 | –
7 | CCCOc1ccc(Cn2c(O)cc(=O)[nH]c2=O)cc1 | 2.12 | –
8 | CCn1c(SCc2ccccc2)nc2c(c1=O)SCC2 | -23.3 | –
9 | NS(=O)(=O)c1ccc(CCNS(=O)(=O)c2cccc3cccnc23)cc1 | 2.4 | –
10 | O=C(c1ccco1)N1CCN(C(=O)C2c3ccccc3Oc3ccccc32)CC1 | -13.9 | –
11 | CC(C)c1ccc(/C=C/C(=O)NNC(=O)c2cccnc2)cc1 | -19.6 | –
12 | Cc1ccc(OCC(=O)Nc2ccc(NC(=O)c3cccs3)cc2)c(C)c1 | -29.3 | –
13 | NC(=O)c1ccc(Nc2ccc3nonc3c2[N+](=O)[O-])cc1 | -0.787 | –
14 | COc1ccc(C(=O)NC2CCN(C(=S)Nc3ccccc3)CC2)cc1 | -19.5 | –
15 | O=C(/C=C/c1c(F)cccc1Cl)Nc1nn[nH]n1 | 1.45 | –
16 | O=C(NCCN1C(=O)C2C3C=CC(C3)C2C1=O)Nc1ccccn1 (stereo not drawn) | -7.04 | –
17 | O=C(Nc1cccc2ncccc12)c1ccc(-c2ccc(Cl)cc2Cl)o1 | – | 20.6 µM (active)
18 | CC1CCc2sc(C(=O)NCC(c3ccco3)N3CCCCC3)cc2C1 (stereo not drawn) | – | 10.3 µM (active)
19 | NC(=O)c1nnsc1-c1ccc(-c2snnc2C(N)=O)cc1 | 1.83 | –
20 | COc1cccc(Nc2nc3ccccc3c3nncn23)c1 | – | 25.9 µM (active)
21 | O=C(c1nnc(-c2ccc(Cl)cc2)o1)C1CCCC1 | -0.7 | –
22 | Cn1ccsc1=NC(=O)c1cc(S(=O)(=O)N2CCOCC2)ccc1Cl | 1.11 | –
23 | Nc1nonc1C(=O)NCCc1ccccc1 | 2.03 | –
24 | O=S(=O)(NCCc1ccccc1)c1ccccc1 | -22.6 | –
25 | Nc1cc(N2CCCCCC2)c2nonc2c1[N+](=O)[O-] | -25.5 | –
26 | COc1ccc(C)cc1NC(=O)Nc1ccccc1SC | -14 | –
27 | COc1ccc(NC(=O)CC2C(=O)OCC3CCCCN32)cc1Cl (stereo not drawn) | -13.6 | –

Row | SMILES | activity change, negative = growth inhibition [%] | Potency
28 | CNS(=O)(=O)c1ccc(NC(=O)C2CC(=O)N(c3ccc(Cl)cc3)C2)cc1 (stereo not drawn) | -25.9 | –
29 | CN(c1ccccc1)S(=O)(=O)c1ccc(C(=O)N2CCN(c3ccccc3Cl)CC2)cc1 | – | 20.6 µM (active)
30 | O=C(CN1C(=O)C2C3C=CC(C3)C2C1=O)NCCc1ccccc1Cl (stereo not drawn) | -9.82 | –
31 | COC(=O)c1ccc2ccccc2c1OC1OC(CO)C(O)C(O)C1NC(C)=O (stereo not drawn) | -14.3 | –
32 | Cc1ccc(S(=O)(=O)N2CCOCC2)cc1C(=O)NC(=S)N(Cc1ccccc1)C(C)C | -7.61 | –
33 | CCSC1=NCCN1S(=O)(=O)c1ccc(F)cc1 | -3.64 | –
34 | COc1ccc(Cl)cc1NC(=O)NCC1CCN(Cc2ccccc2F)CC1 | -0.532 | –
35 | CCOc1ccc(CC(=O)Nc2ccc(S(=O)(=O)Nc3cc(C)on3)cc2)cc1OCC | 1.83 | –
36 | O=C1CC(c2ccccc2)CC2=C1C(c1ccco1)n1nc(C(F)(F)F)nc1N2 (stereo not drawn) | – | 14.1 µM (active)
37 | Cc1cc(C)c(S(=O)(=O)c2cc(F)ccc2C)c(=O)[nH]1 | -0.186 | –
38 | O=C(CCS(=O)(=O)c1cccc2nsnc12)N1CCN(c2ccccc2F)CC1 | -21.9 | –
39 | CC(=O)Nc1ccc(NC(=O)CN2C(=O)COc3ccc(S(=O)(=O)N4CCCCC4)cc32)cc1 | 8.59 | –
40 | CCOC(=O)c1[nH]c2ccc(OC)cc2c1NC(=O)N1CCOCC1 | -20.1 | –
41 | O=C(c1ccc(Cl)c(Cl)c1)N1CCCC1 | -8.49 | –
42 | Cc1nc2sc(C(c3ccco3)N3CCOCC3)c(O)n2n1 (stereo not drawn) | -7.01 | –
43 | CC(=O)Nc1ccc(NC(=O)COc2ccccc2C(=O)Nc2cccc(Cl)c2Cl)cc1 | -19.4 | –
44 | Cc1ccc(NC(=O)NC(=O)N(C2CCCCC2)S(=O)(=O)c2ccccc2)cc1 | -29.9 | –
45 | CCOC(=O)c1ccc(NC(=O)CCS(=O)(=O)c2ccc(C)cc2)cc1 | – | 20.6 µM (active)
46 | COc1ccc(C(=O)NCc2ccc(C)cc2)cc1S(=O)(=O)N1CCCC1 | 0.964 | –
47 | O=c1[nH]n2c(=O)c3c([nH]c2c1N=Nc1ccccc1)CCC3 | -20.5 | –
48 | CCCc1cc(=O)n2[nH]c(C)c(-c3ccc(Cl)cc3)c2n1 | – | 14.6 µM (active)
49 | COc1ccc(CCNC(=O)COc2ccc3c(c2)OCO3)cc1 | -8.14 | –
50 | CC(C)C[C@H]1CNC(=S)N1C[C@H]1CCCN1C[C@H](Cc1ccc(O)cc1)N1C[C@H](Cc2ccc(O)cc2)N(CC2CCCCC2)C1=S | – | 25.9 µM (active)
51 | CCN(CC)S(=O)(=O)c1ccc(OC)c(NC(=O)CCc2c(C)noc2C)c1 | 12.1 | –
52 | O=C(NCCS(=O)(=O)c1ccc(Br)cc1)c1ccccc1Cl | -2.05 | –
53 | C/C=C/C(=O)Nc1nnc(C(C)C)s1 | -22.6 | –
